TDP1 cell CPT = qHTS for Inhibitors of human tyrosyl-DNA phosphodiesterase 1 (TDP1): qHTS in cells in presence of CPT | chicken DT40 Tdp1-/-;hTDP1 cells + 20 nM CPT, ATP luminescence, 48 h | Potency, µM (series often up to 46.2 µM), for inactives: at the top dose activity change, negative = growth inhibition, most hits filed as inhibitors | 420,000 compounds, 12% hits; also: % is scaled to controls: 0 for no effect and ±100 for the full control effect; nearly all actives have a fitted effect of over 55% in size
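Cell growth measured by CellTiter-Glo luminescence after a minimum 48 h, 37 C compound exposure with 20 nM CPT in Tdp1-knockout DT40 cells stably expressing hTDP1, seeded 400/well; qHTS titration format.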
TDP1 block = qHTS Assay for Inhibitors of Tyrosyl-DNA Phosphodiesterase (TDP1); Tyrosyl-DNA phosphodiesterase 1 (Homo sapiens), Q9NUW8; recombinant TDP1, AlphaScreen DNA substrate cleavage; Potency, µM (top dose mostly 130 µM), without a hit: top-dose activity change, negative = inhibition, hits mostly inhibitors; 350,000 compounds, 0.28% hits; also: % is scaled to controls: 0 for no effect and ±100 for the full control effect; nearly all actives have a fitted effect of over 40% in size
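Here, a 5' biotin and 3' phosphotyrosine-FITC DNA oligonucleotide reports Tdp1 activity: intact substrate bridges AlphaScreen beads, while cleavage leaves a 3' phosphate and drops signal. All incubations at room temperature.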
ClpP mod = qHTS Assay for Activators of ClpP; 340,000 compounds, 1.9% hits; Potency, µM (titrated, usually from 57.5 µM), inactives show top-dose activity change, negative = active; ATP-dependent Clp protease proteolytic subunit (Bacillus subtilis (strain 168)), P80244; purified B. subtilis ClpP, FRET peptide cleavage, 20 min; active = well fitted falling curve with a large enough effect; inconclusive = small, poorly fitted or top-dose-only effect; inactive = no such curve, though single readings can be large or run the other way; also: the source files actives as falling curves though it sought activators and does not explain the sign; nearly all actives have a fitted effect of over 65% in size
Target sequence (P80244 whole entry, looked up): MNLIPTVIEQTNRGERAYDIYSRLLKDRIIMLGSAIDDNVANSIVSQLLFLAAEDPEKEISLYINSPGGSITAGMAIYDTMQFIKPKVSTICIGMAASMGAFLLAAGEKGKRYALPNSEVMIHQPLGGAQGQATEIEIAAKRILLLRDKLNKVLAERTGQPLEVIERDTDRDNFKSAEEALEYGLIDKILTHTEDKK
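Buffer: 100 mM Tris/HCl pH8, 100 mM KCl, 0.05% low protease BSA, 2.5% glycerol, 0.01% Tween-20. ClpP 10 microg/mL final; 20 min RT; delta FRET normalized to ADEP and DMSO controls.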
DT40 TDP1 no CPT = qHTS for Inhibitors of human tyrosyl-DNA phosphodiesterase 1 (TDP1): qHTS in cells in absence of CPT; AID 686978, 2013; Potency, µM (series often up to 46.2 µM), for inactives: at the top dose activity change, negative = growth inhibition, most hits filed as inhibitors; DT40 Tdp1-/- hTDP1 cells, no CPT, ATP luminescence, 48 h; 420,000 compounds, 15% hits; also: % is scaled to controls: 0 for no effect and ±100 for the full control effect; nearly all actives have a fitted effect of over 55% in size
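A cellular qHTS used chicken DT40 cells lacking endogenous Tdp1 but carrying stably transfected human TDP1. Compounds were applied without camptothecin, and cell growth kinetics were judged by ATP-dependent luminescence after ≥48 hr.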
* marks the source's active call; other numbers are inactive results; ? = inconclusive; nt = no result shown; [ ] = dose if it differs, or a comment. Hits are enriched below; roughly 17% of the tested compounds scored in any of these assays. Unless noted, calls follow the shape of the dose curve; as a rule, active = well fitted curve in the direction sought with a large enough effect; inconclusive = small, poorly fitted or top-dose-only effect, or another doubt; inactive = no such curve, though single readings can be large; an effect the other way counts as inactive or inconclusive. Potency is read from the fitted curve at half-maximal effect.

SMILES	TDP1 cell CPT	TDP1 block	ClpP mod	DT40 TDP1 no CPT
CCN(CC)c1ccc(/C=N/NC(=O)OC(C)(C)C)cc1	4%	4%	nt	-15%
COc1ccc(C(CCN(Cc2ccc(OC)c(OC)c2)C(C)=O)C(C)C)cc1 (stereo not drawn)	18µM*	nt	-1%	?
CCn1c(C(=O)N2CCC(C(=O)N3CCN(c4ccccn4)CC3)CC2)cc2sccc21	?	4%	-30%	26µM*
COC(=O)C1(CC2CC(c3ccc(Cl)cc3)=NO2)CCN(C(=O)OC(C)(C)C)CC1 (stereo not drawn)	26µM*	-5%	2%	21µM*
CCCS(=O)(=O)NCc1c(C)ncc2c1CCN(C(=O)c1ccc(Cl)cc1)C2	-3%[9.04 µM]	nt	nt	-16%
Cc1ccccc1S(=O)(=O)Oc1cccc2c(O)cccc12	-12%	3%	2%	-4%
CCOC(=O)c1c(CN2CCN(C)CC2)n(C)c2cc(Br)c(OC)cc12	?	-1%	-4%	?
CC1CN(S(=O)(=O)c2ccc(Cl)c(S(=O)(=O)N3CC(C)OC(C)C3)c2)CC(C)O1 (stereo not drawn)	?	2%	0%	15µM*
O=C(CCn1c(=O)[nH]c2ccccc2c1=O)N1CC=C(c2ccccc2)CC1	-25%	5%	nt	?
Cc1ccccc1N(CC(=O)NCc1ccccc1)C(=O)CCC(=O)Nc1nccs1	-27%	1%	nt	?
Cc1noc(C)c1S(=O)(=O)Nc1ccc2c(c1)C(=O)N([C@H](C)CO)C[C@H](C)[C@@H](CN(C)C(=O)CCCN(C)C)OCCCC[C@@H](C)O2	-1%	nt	-6%	-2%
COc1ccc(CCNC(=O)C2CC(c3ccc([N+](=O)[O-])cc3)=NO2)cc1 (stereo not drawn)	6.5µM*	6%	-2%	?
Cc1nc(C(=O)N2CCCC(N3CCN(c4ccc(F)cc4)CC3)C2)cs1 (stereo not drawn)	21µM*	nt	-1%	15µM*
CCN1CCN(CCCNC(=O)C2CCCN(c3nc4c(C)cc(C)cc4s3)C2)CC1 (stereo not drawn)	23µM*	nt	2%	21µM*
COc1cccc(-c2cc(C(=O)NC3CCCCC3)no2)c1	8%	13%	nt	-2%
Cc1cc(C)c2c(c1)c1nnc(SCCN3CCOCC3)nc1n2C	-8%	nt	2%	8.2µM*
COc1cccc(-c2cn(C[C@H]3CC[C@@H]([C@@H]4CC[C@H](Cn5cc(-c6cccc(OC)c6)nn5)O4)O3)nn2)c1	?	nt	-1%	16µM*
COc1cc(/C=N/NC(=O)c2cc[n+]([O-])cc2)ccc1O	-8%	4%	nt	-7%
O=C(NCCCO)c1ccc(CSc2nc3ccccc3[nH]2)cc1	?	5%	nt	18µM*
COc1ccc(CNC(=O)c2nc(SCc3ccccc3F)ncc2Cl)cc1	?	-5%	-4%	?
N#CC(C(=S)Nc1ccccc1)c1nc2ccccc2[nH]1 (stereo not drawn)	5.2µM*	nt	1%	5.2µM*
COc1cc(Br)c(/C=C/c2ccc3cccc(O)c3n2)cc1OC	12µM*	nt	-6%	13µM*
CS(=O)(=O)c1ccc(NC(=O)c2cccc(S(=O)(=O)N3CCN(Cc4ccccc4)CC3)c2)cc1	?	4%	-2%	?
Cc1ccc2c(C(=O)CNC3=NCCS3)c(C)[nH]c2c1	?	nt	-6%	?
Cc1ccc(CN2C(=O)N/C(=C\c3ccc(-c4ccc(C(=O)O)cc4C)o3)C2=O)cc1	-13%	8.9µM*	-30%	-6%
Oc1c(Br)cc(Br)cc1/C=N/c1nc2c(s1)CCCC2	?	nt	-1%	16µM*
COc1cccc(-c2cnc(C(O)c3ccc(OC)c(F)c3)[nH]2)c1 (stereo not drawn)	?	nt	-1%	-17%
COc1ccccc1-c1cc(C(F)(F)F)nc(S(=O)(=O)CCCC(=O)Nc2cccnc2Cl)n1	2.1µM*	8%	nt	4.6µM*
COc1cccc(C2=NN(C(C)=O)C(c3cn(-c4ccccc4)nc3-c3cccs3)C2)c1 (stereo not drawn)	5%	-3%	-12%	13%
O=C(c1ccc(N2C(=O)C3C4CC(C(Br)C4Br)C3C2=O)cc1)N1CCCCC1 (stereo not drawn)	9%	32µM*	-1%	-5%
